From PubChem BioAssay (NCATS)
Results filed as inconclusive are left out. A call without a number means that no potency is given here. The source made the active and inactive calls. Unless noted, the call rests on the fitted dose curve; in most records, active means well fitted curve in the direction sought with a large enough effect; inconclusive means small, poorly fitted or top-dose-only effect, or another doubt; inactive means no such curve, though single readings can be large; an effect the other way counts as inactive or inconclusive.

How the values were obtained:
[1] = molecular target: Phospholipid hydroperoxide glutathione peroxidase GPX4 (Homo sapiens) (UniProt P36969); test: Primary qHTS Assay for Inhibitors of Recombinant Selenoprotein Glutathione Peroxidase 4 (GPX4) (AID 1845192); further: nearly all actives have a fitted effect of over 65% in size; further: potency means the concentration at half of the fitted maximal effect
Outline: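 NADPH consumption followed by fluorescence at 340/450 nm, t=0 and after 15 min at room temperature. Reaction started with cumene hydroperoxide (0.5 mM final) after 30 min compound–GPX4 preincubation; final 200 nM GPX4, 100 nM GR, 1 mM GSH, 0.5 mM NADPH.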

[2] = molecular target: Luciferin 4-monooxygenase (Photinus pyralis) (UniProt P08659); test: Primary firefly luciferase (FLuc) qHTS assay for identification of artifact compounds. (AID 1845220); further: nearly all actives have a fitted effect of over 60% in size
Outline: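 Cell-free, 1536-well qHTS. Buffer pH 7.6 with 0.01% Tween-20 and 0.05% BSA; 10 uM D-luciferin, 10 uM ATP; 10 nM P. pyralis luciferase; luminescence after 5 min.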

[3] = Primary fluorescence-based thiol-reactive (MSTI) qHTS assay for identification of artifact compounds. (AID 1845221); further: nearly all actives have a fitted effect of over 65% in size; further: potency means the concentration at half of the fitted maximal effect
Outline: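 Thiol-reactive compounds detected by quenching of 4 uM MSTI fluorescence (525/598 nm) after 1 h room-temperature dark incubation in PBS pH 7.4, 2% DMSO. qHTS titration; percent inhibition Hill-fitted against Acetyl-MSTI/MSTI controls.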

[4] = tested on: Nanoluciferase (engineered Oplophorus gracilirostris luciferase); test: Primary Nanoluciferase (NLuc) qHTS assay for identification of artifact compounds. (AID 1845222); further: series mostly up to about 54 µM
Outline: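 Compounds are pinned into diluted (1:55) conditioned medium of NLuc-expressing S16 cells and held 15 min at room temperature protected from light. Nano-Glo substrate follows, and luminescence is read 5 min later.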

[5] = Primary redox qHTS assay for identification of artifact compounds. (AID 1845223)
Outline: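 Redox-cycling detection via DTT (250 uM final) oxidation coupled to Amplex Red (25 uM)/HRP (250 mU/mL) in HBSS. 15 min preincubation plus 30 min after DTT, room temperature. Ex/Em 525/598 nm; 4-parameter Hill fit against DMSO and 10 uM DA3003.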

[6] = molecular target: Glutathione peroxidase 1 (Homo sapiens) (UniProt P07203); test: Primary qHTS Assay for Inhibitors of Recombinant Selenoprotein Glutathione Peroxidase 1 (GPX1) (AID 1845191); further: nearly all actives have a fitted effect of over 65% in size
Outline: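 NADPH consumption tracked by fluorescence at 340/450 nm between t=0 and t=15 min, room temperature. Final mix: 10 nM GPX1, 100 nM glutathione reductase, 1 mM GSH, 0.5 mM NADPH, 0.5 mM cumene hydroperoxide, 0.01% BSA; 30 min compound–enzyme preincubation.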

[7] = qHTS drug screen for cell cycle checkpoint inhibitors in PARPi-resistant BRCA-mutant ovarian cancer cell lines. (AID 1963452; calls by dose curve); conditions: PEO1/OlaR viability, CellTiter-Glo luminescence, 96 h, stronger effect = lower value
Outline: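 PEO1, PEO4 and PEO1/OlaR ovarian cancer cells, 600 per well, exposed 96 h at 37C to a dilution series. Viability read by CellTiter-Glo luminescence, normalized to DMSO and empty wells; activity summarized as Z-AUC.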

[8] = measured here: PEO1 parental Z-AUC

Glutathione peroxidase 1 (Homo sapiens), sequence (P07203 whole entry, looked up): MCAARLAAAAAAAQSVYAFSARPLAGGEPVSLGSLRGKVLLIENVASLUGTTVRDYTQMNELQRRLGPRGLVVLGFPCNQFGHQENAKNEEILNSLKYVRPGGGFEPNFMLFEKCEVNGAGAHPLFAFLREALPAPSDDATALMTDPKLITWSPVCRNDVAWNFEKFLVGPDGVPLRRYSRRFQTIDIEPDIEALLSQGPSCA
Phospholipid hydroperoxide glutathione peroxidase GPX4 (Homo sapiens), sequence (P36969 whole entry, looked up): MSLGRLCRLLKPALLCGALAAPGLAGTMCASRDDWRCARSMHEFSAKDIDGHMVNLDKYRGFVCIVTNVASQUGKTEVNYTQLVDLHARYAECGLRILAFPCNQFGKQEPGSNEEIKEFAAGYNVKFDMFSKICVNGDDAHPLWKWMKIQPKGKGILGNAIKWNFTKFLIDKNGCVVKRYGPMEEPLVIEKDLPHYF

Compound	Potency [1]	Potency [2]	Potency [3]	Potency [4]	Potency [5]	Potency [6]	Z-AUC [7]	Z-AUC [7, 8]	Z-AUC ([7]; measured here: PEO4 Z-AUC)
CCOc1cc(CC(=O)NC(CC(C)C)c2ccccc2N2CCCCC2)ccc1C(=O)O (configuration not stated)	inactive	inactive	inactive	inactive	inactive				
COc1cc2c(NC3CCN(CC4CCCCC4)CC3)nc(N3CCCN(C(C)C)CC3)nc2cc1OCCCN1CCCCC1		inactive	inactive	inactive	inactive	inactive	0.256 (inactive)	0.301	-0.248
Cn1nnc(-c2ccc(-c3ccc(N4C[C@H](COP(=O)(O)O)OC4=O)cc3F)cn2)n1	22.7 µM (active)	inactive	inactive	inactive	inactive				
CCOC(=O)C(CCc1ccccc1)NC1CSC(c2cccs2)CN(CC(=O)O)C1=O (configuration not stated)	inactive	inactive	inactive	inactive					
O=C1OCC(c2ccccc2)=C1Cc1ccccc1	inactive	inactive	inactive						
Cc1cc(N(C)C)ccc1-c1nc2ccc(-c3nc4ccc(N5CCN(C)CC5)cc4[nH]3)cc2[nH]1			2.38 µM (active)	inactive		inactive			
CC(C)CC1NC(=O)C(C)NC(=O)C(CC(C)C)OC(=O)CCCNC1=O (configuration not stated)	inactive	inactive	inactive	inactive					
COc1cc2c3c(cc4ccccc4c3c1O)NC2=O		inactive	10.6 µM (active)	inactive	inactive	inactive			
CC[C@]1(O)CC2CN(CCc3c([nH]c4ccccc34)[C@@](C(=O)OC)(c3cc4c(cc3OC)N(C=O)[C@H]3[C@@](O)(C(=O)OC)[C@H](OC(C)=O)[C@]5(CC)C=CCN6CC[C@]43[C@@H]65)C2)C1 (some centres not stated)	inactive	inactive	inactive	inactive					
Cc1c(CN2CCN(C(=O)C(C)O)CC2)sc2c(N3CCOCC3)nc(-c3cnc(N)nc3)nc12 (configuration not stated)	inactive	inactive	inactive	inactive	inactive				
Cn1cncc1C(N)(c1ccc(Cl)cc1)c1ccc2c(c1)c(-c1cccc(Cl)c1)cc(=O)n2C (configuration not stated)		inactive		inactive	inactive	inactive	-1.06 (inactive)	-0.892	-0.873
CCC(C)/C=C(C)/C=C/c1cc2c(cn1)C(=O)C(C)(OC(C)=O)C(O)=C2Cl (configuration not stated)			0.736 µM (active)	inactive		inactive			
COc1ccc(C(=O)n2c(C)c(Cc3cccc(O[C@@H](C)C(=O)O)c3)c3cc(OC(F)(F)F)ccc32)cc1			inactive	inactive	inactive	inactive			
O=C(c1ccc(/C=C/c2n[nH]c3ccccc23)cc1)N1CCNCC1			inactive	inactive	inactive	inactive	-0.885 (inactive)	-0.223	-0.438
COc1ccc(C2=N[C@@H](c3ccc(Cl)cc3)[C@@H](c3ccc(Cl)cc3)N2C(=O)N2CCNC(=O)C2)c(OC(C)C)c1	inactive	inactive	inactive	inactive	inactive				
COc1cc(C2c3cc4c(c(O)c3CC(CO)C2C(=O)O)OCO4)cc(OC)c1O (configuration not stated)	inactive	inactive	10.3 µM (active)	inactive	inactive				
CC(C)C(N)C(=O)OCCOCn1cnc2c(=O)[nH]c(N)nc21 (configuration not stated)	inactive	inactive	inactive	inactive	inactive				
Cc1ccc(C(=O)N(CCCN)C(c2nc3cc(Cl)ccc3c(=O)n2Cc2ccccc2)C(C)C)cc1 (configuration not stated)	inactive	inactive	inactive	inactive	inactive				
NC1(C(=O)NC(CCO)c2ccc(Cl)cc2)CCN(c2ncnc3[nH]ccc23)CC1 (configuration not stated)	inactive	inactive	inactive	inactive	inactive				
COC(=O)N[C@H](C(=O)N1[C@@H]2CC[C@@H](C2)[C@H]1c1nc2ccc(-c3ccc4c(c3)C(F)(F)c3cc(-c5cnc([C@@H]6CCC7(CC7)N6C(=O)[C@@H](NC(=O)OC)C(C)C)[nH]5)ccc3-4)cc2[nH]1)C(C)C	inactive	inactive	inactive	inactive	inactive				
Cc1ccc(F)cc1C(=O)Nc1ccc(C(=O)N2Cc3cccn3Cc3ccccc32)c(Cl)c1	inactive	inactive	inactive	inactive	inactive				
O=C(O)Cc1ccc2oc(-c3ccc(NC(=O)/C=C/c4ccc(Br)cc4)c(F)c3)nc2c1	inactive	inactive	inactive	inactive	inactive				

Compound	Potency [1]	Potency [2]	Potency [3]	Potency [4]	Potency [5]	Potency [6]	Z-AUC [7]	Z-AUC [7, 8]	Z-AUC ([7]; measured here: PEO4 Z-AUC)
CC1(c2nc3c(C(N)=O)cccc3[nH]2)CCCN1 (configuration not stated)	inactive	inactive	inactive	inactive	inactive				
CC1(C)CC[C@]2(C(=O)O)CC[C@]3(C)C(=CCC4[C@@]5(C)C[C@@H](O)[C@H](O)C(C)(C)C5CC[C@]43C)C2C1 (some centres not stated)	inactive	inactive	inactive	inactive	inactive				
Cc1ccc(NC(=O)c2ccc(CN3CC[C@H](N(C)C)C3)c(C(F)(F)F)c2)cc1Nc1nccc(-c2cncnc2)n1	inactive	inactive	inactive	inactive	inactive				
COC(C(=O)N1Cc2[nH]nc(NC(=O)c3ccc(N4CCN(C)CC4)cc3)c2C1)c1ccccc1 (configuration not stated)	inactive	inactive	inactive	inactive	inactive				
COc1cc2c(cc1OC)-c1[nH]nc(Nc3cccc(F)c3)c1C2	inactive	inactive	1.89 µM (active)	inactive	inactive				
C[C@@H]1COCCN1c1cc(C2(S(C)(=O)=O)CC2)nc(-c2cccc3[nH]ccc23)n1	18 µM (active)	inactive	inactive	inactive	inactive				
O=C(O)c1cn(C2CC2)c2cc(N3C[C@@H]4C[C@H]3CN4)c(F)cc2c1=O	10.1 µM (active)	inactive	inactive	inactive	inactive				
CC(C)CN(C[C@@H](O)[C@H](Cc1ccccc1)NC(=O)O[C@@H]1CO[C@H]2OCC[C@H]21)S(=O)(=O)c1ccc(N)cc1	inactive	inactive	inactive	inactive	inactive				
C[C@@H]1C(=O)O[C@H]2[C@@H](O)C34[C@H]5C[C@@H](C(C)(C)C)C36[C@@H](OC(=O)[C@@H]6O)O[C@@]4(C(=O)O5)[C@@]12O (some centres not stated)	inactive	inactive	inactive	inactive	inactive				
O=C(O)/C=C/c1ccc(-c2ccc(O)c(C34CC5CC(CC(C5)C3)C4)c2)cc1	inactive	inactive	inactive	inactive	inactive				
Cc1cc(C)nc(NS(=O)(=O)c2ccc(NC(=S)NC(=O)COc3ccc(Br)cc3Cl)cc2)n1	inactive	inactive	inactive	inactive	inactive				
CC(NC(=O)C(O)C(C)C)C(=O)NC1C(=O)N(C)CCc2ccccc21 (configuration not stated)	inactive	inactive	inactive	inactive	inactive				
CC(NC(=O)CCc1nc2ccccc2c(=O)[nH]1)c1ccccc1 (configuration not stated)	inactive	inactive	inactive	inactive	inactive				
COc1ccc(C[C@H](N)C(=O)N[C@@H]2[C@H](O)[C@H](n3cnc4c(N(C)C)ncnc43)O[C@@H]2CO)cc1	inactive	inactive	inactive	inactive	inactive				
CC(Nc1ncnc2nc[nH]c12)c1cc2cccc(Cl)c2c(=O)n1-c1ccccc1 (configuration not stated)	inactive	inactive	inactive	inactive	inactive				
COc1ccc(CNC(=O)c2cc(-c3cncc(C)c3)ncc2-c2nccs2)nc1OC	inactive	inactive	inactive	inactive	inactive				
Cc1cn(C2C=CC(CO)O2)c(=O)[nH]c1=O (configuration not stated)	inactive	inactive	inactive	inactive	inactive				
CN(C)C/C=C/C(=O)Nc1cc2c(Nc3ccc(F)c(Cl)c3)ncnc2cc1OC1CCOC1 (configuration not stated)	inactive	inactive	inactive	inactive	inactive				
CO[C@H]1O[C@@H]2O[C@]3(C)CC[C@H]4[C@H](C)CC[C@@H]([C@H]1C)[C@@]24OO3	inactive	inactive	inactive	inactive	inactive				
CCOC(=O)C(CCc1ccccc1)NC(C)C(=O)N1C(=O)N(C)CC1C(=O)O (configuration not stated)	inactive	inactive	inactive	inactive	inactive				
CC(C)(C(=O)NCC(F)(F)C(F)(F)F)C(=O)NC1C(=O)Nc2ccccc2-c2ccccc21 (configuration not stated)	inactive	inactive	inactive	inactive	inactive				
CNC(C)C(=O)NC(C(=O)N1CCCC1c1nc(C(=O)c2ccc(F)cc2)cs1)C1CCCCC1 (configuration not stated)	inactive	inactive	inactive	inactive	inactive				
